From PubChem BioAssay (Tox21) come the findings set out here.

Results filed as inconclusive are left out. A call without a number means that no potency is given here. Unmarked numbers belong to inactive results. The source made the active and inactive calls. Calls follow the shape of the dose curve; as a rule, active = well fitted cell-killing curve with a large enough effect in the repeat runs; inconclusive = weak or mixed curves, or effect the other way; inactive = flat fitted curve, though single readings scatter.

The nature of assay [1]: cAMP Responsive Elements (CRE) small molecule antagonists, cell-based qHTS assay: qHTS cell viability counter screen (AID 2060913). Also: nearly all actives have a fitted effect of over 40% in size. In short, it runs like this: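 CRE-bla HEK293T cells (2,000/well, 18 h) given compound plus NKH477 0.25 uM final for 3 h at 37C; viability counter-screen by CellTiter-Glo luminescence in same wells after 30 min.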
Background: In qHTS, concentration-response curves come from the screen itself.

Assay [2] can be described thus: cAMP Responsive Elements (CRE) small molecule agonists, cell-based qHTS assay: qHTS cell viability counter screen (AID 2060914). Also: nearly all actives have a fitted effect of over 50% in size. Also: potency is read from the fitted curve at half-maximal effect. In short, it runs like this: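 CRE-bla HEK293T cells in 10% dialyzed FBS medium were exposed to compounds for 3 h at 37C after 18 h plating. CellTiter-Glo was then added in the same wells, and luminescence was read after 30 min at room temperature.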

For `Oc1ccc2c(c1)CCC2`, the Potency result in assay [1] and in assay [2] was “inactive” in each case.
For the compound `CC1=NN(c2cc(Cl)c(S(=O)(=O)O)cc2Cl)C(=O)C1N=Nc1ccc(S(=O)(=O)O)cc1` (stereo not drawn), the Potency entry in assay [1] is “inactive”. Moreover, in assay [2], the Potency was 2.43 µM (active).
The corresponding values for `CC(C)[C@H]1CC[C@@H](C)CC1=O` are “inactive” and “inactive”.
In the case of `CCC(=O)CC(C)CC` (stereo not drawn), the viability change, negative = cytotoxic in assay [1] was -1.01% [at 0.349 µM]. In addition, the activity change, negative = cytotoxicity in assay [2] was 6.36% [at 0.349 µM].
Regarding `NCc1ccccc1`, the Potency entry in assay [1] and in assay [2] was “inactive” in each case.
Turning to `CCCCCc1cccc(=O)o1`, the Potency entry in assay [1] and in assay [2] was “inactive” throughout.
For `C=C(C)C(=O)OCCO`, the Potency entry in assay [1] and in assay [2] was “inactive” in each case.
As to `CC[N+](C)(CC)CCOC(=O)C1c2ccccc2Oc2ccccc21`, the Potency result in assay [1] and in assay [2] was “inactive” in each case.
As for `COc1ccc2c(c1)C(=O)N(CCc1ccc(S(=O)(=O)NC(=O)NC3CCCCC3)cc1)C(=O)C2(C)C`, the Potency result in assay [1] and in assay [2] was “inactive” throughout.
With `Cc1ccc(/C(=C\CN2CCCC2)c2ccccn2)cc1`, the Potency result in assay [1] and in assay [2] was “inactive” in each case.
Take `CCC1CO1` (stereo not drawn): the Potency result in assay [1] and in assay [2] was “inactive” in each case.
On to `Cn1cnc2c(=O)[nH]c(N)nc21`, for which the Potency result in assay [1] and in assay [2] was “inactive” throughout.
As to `CCCCC(CC)COS(=O)(=O)O` (stereo not drawn), the Potency entry in assay [1] and in assay [2] was “inactive” each time.
In the case of `COc1cnc(NS(=O)(=O)c2ccc(N)cc2)nc1`, the Potency result in assay [1] and in assay [2] was “inactive” in each case.
As for `CSc1ccc(Cl)cc1`, the Potency result in assay [1] and in assay [2] was “inactive” in each case.
With `O=C(Nc1ccc2c(O)c(N=Nc3ccc(N=Nc4ccc(S(=O)(=O)O)cc4)cc3)c(S(=O)(=O)O)cc2c1)c1ccccc1`, the Potency entry in assay [1] and in assay [2] was “inactive” in each case.
Regarding `COC(=O)c1ccc(C(=O)OC)cc1`, the Potency entry in assay [1] and in assay [2] was “inactive” in each case.
In the case of `CN(C)c1ccc(CCO)cc1`, the Potency result in assay [1] and in assay [2] was “inactive” throughout.
Turning to `CN1CCN(CCCN2c3ccccc3Sc3ccc(S(=O)(=O)N(C)C)cc32)CC1`, the Potency result in assay [1] and in assay [2] was “inactive” throughout.
On to `C=C(C)CCCC`, for which the Potency entry in assay [1] and in assay [2] was “inactive” in each case.
For the compound `CCCC/C=C/CCCCO`, the Potency entry in assay [1] and in assay [2] was “inactive” in each case.
Consider `COc1c2occc2c(OC)c2c(=O)cc(C)oc12`, for which the Potency result in assay [1] and in assay [2] was “inactive” throughout.
Consider `CNCC[C@H](Oc1cccc2ccccc12)c1cccs1`, for which the Potency result in assay [1] and in assay [2] was “inactive” in each case.
As for `O=C(CCCCC(=O)Nc1c(I)cc(I)c(C(=O)O)c1I)Nc1c(I)cc(I)c(C(=O)O)c1I`, the Potency entry in assay [1] and in assay [2] was “inactive” in each case.
Turning to `O=Nc1ccc(O)cc1`, the Potency entry in assay [1] and in assay [2] was “inactive” in each case.
Regarding `CC(C)(C)NC(=O)[C@H]1CC[C@H]2[C@@H]3CC[C@H]4NC(=O)C=C[C@]4(C)[C@H]3CC[C@]12C`, the Potency result in assay [1] and in assay [2] was “inactive” throughout.
Regarding `Clc1cc(Cl)c(Cl)c(Cl)c1Cl`, the Potency entry in assay [1] and in assay [2] was “inactive” each time.
Consider `O=C1c2ccccc2C(=O)C1c1ccc2ccccc2n1`, for which the Potency result in assay [1] and in assay [2] was “inactive” in each case.
For `O=C(O)CCCCC1CCSS1` (stereo not drawn), the Potency result in assay [1] and in assay [2] was “inactive” throughout.
As for `COc1ccccc1Oc1c(NS(=O)(=O)c2ccc(C(C)(C)C)cc2)nc(-c2ncccn2)nc1OCCO`, the Potency entry in assay [1] and in assay [2] was “inactive” each time.
Regarding `CC(C)COC(=O)CCCCC(=O)OCC(C)C`, the Potency entry in assay [1] and in assay [2] was “inactive” in each case.
For `O=C1NCCN1`, the Potency result in assay [1] and in assay [2] was “inactive” throughout.
For the compound `COC(OC)OC`, the Potency result in assay [1] and in assay [2] was “inactive” each time.
For the compound `CNCCc1ccccn1`, the Potency result in assay [1] and in assay [2] was “inactive” in each case.
As to `CC1C2CC(CC2C2CCCC(O)C2)C1(C)C` (stereo not drawn), the Potency result in assay [1] and in assay [2] was “inactive” throughout.
Consider `CC(C)OC(=O)CCC(=O)OC(C)C`, for which the Potency entry in assay [1] and in assay [2] was “inactive” in each case.
Turning to `Cc1c(Cl)c(=O)oc2cc(O)ccc12`, the Potency result in assay [1] and in assay [2] was “inactive” throughout.
For `Nc1ccn([C@H]2CC[C@@H](CO)O2)c(=O)n1`, the Potency result in assay [1] and in assay [2] was “inactive” each time.
Consider `CC(=O)CC(C)(C)O`, for which the Potency entry in assay [1] and in assay [2] was “inactive” each time.
Take `CC1=CCC(O)(C(C)C)CC1` (stereo not drawn): the Potency entry in assay [1] and in assay [2] was “inactive” in each case.
With `Cc1cc(O)c2c(c1)C(=O)c1cc(O)cc(O)c1C2=O`, the Potency result in assay [1] and in assay [2] was “inactive” in each case.
In the case of `Cc1ccc(N)c(S(=O)(=O)O)c1`, the Potency result in assay [1] and in assay [2] was “inactive” throughout.
Take `C/C(=N/NC(=O)c1ccncc1)C(=O)O`: the Potency entry in assay [1] and in assay [2] was “inactive” in each case.
On to `CC(C)COC(=O)c1ccc(O)cc1`, for which the Potency result in assay [1] and in assay [2] was “inactive” in each case.
`CCCCC(CC)C(=O)O` (stereo not drawn): the Potency entry in assay [1] and in assay [2] was “inactive” each time.
As to `O=[N+]([O-])c1cccc(S(=O)(=O)O)c1`, the Potency result in assay [1] and in assay [2] was “inactive” throughout.
`Cn1cnc2ncnc(N)c21`: the Potency entry in assay [1] and in assay [2] was “inactive” each time.
In the case of `CN1CCC[C@H]1c1cccnc1`, the Potency result in assay [1] and in assay [2] was “inactive” each time.
For the compound `CCCCCCCC/C=C/C(=O)O`, the Potency entry in assay [1] and in assay [2] was “inactive” in each case.
In the case of `O=[N+]([O-])c1ccc(CO)cc1`, the Potency entry in assay [1] and in assay [2] was “inactive” each time.
For the compound `COC(=O)c1cc(Cl)ccc1NS(=O)(=O)C(F)(F)F`, the Potency result in assay [1] and in assay [2] was “inactive” in each case.
For the compound `COc1ccc(NC(=O)CC(C)=O)cc1`, the Potency result in assay [1] and in assay [2] was “inactive” throughout.
Regarding `N[C@@H](CS)C(=O)O`, the Potency result in assay [1] and in assay [2] was “inactive” throughout.
On to `CCN[C@H]1C[C@H](C)S(=O)(=O)c2sc(S(N)(=O)=O)cc21`, for which the Potency entry in assay [1] and in assay [2] was “inactive” each time.
For `c1ccc(CN(CC2=NCCN2)c2ccccc2)cc1`, the Potency entry in assay [1] and in assay [2] was “inactive” each time.
Consider `[O-][N+](=Nc1ccccc1)c1ccccc1`, for which the Potency entry in assay [1] and in assay [2] was “inactive” throughout.
`Cc1cccc(O)c1`: the Potency entry in assay [1] and in assay [2] was “inactive” each time.
`CC(C)C[P+](C)(CC(C)C)CC(C)C`: the Potency entry in assay [1] and in assay [2] was “inactive” each time.
Turning to `C#C[C@]1(O)CC[C@H]2[C@@H]3CCc4cc(OC5CCCC5)ccc4[C@H]3CC[C@@]21C`, the Potency result in assay [1] and in assay [2] was “inactive” throughout.
